Results from PubChem BioAssay (NCATS).
Results filed as inconclusive are left out. Activity calls are given as the source filed them. The call rests on the fitted dose curve; in most records, active means well fitted inhibition curve with a large enough effect; inconclusive means small, poorly fitted or top-dose-only effect; inactive means flat fitted curve, though single readings scatter.

Legend:
[1] = target: Glutathione peroxidase 1 (Homo sapiens) (UniProt P07203); assay: Primary qHTS Assay for Inhibitors of Recombinant Selenoprotein Glutathione Peroxidase 1 (GPX1) (AID 1845191); further: nearly all actives have a fitted effect of over 65% in size
Glutathione peroxidase 1 (Homo sapiens), sequence (P07203 whole entry, looked up): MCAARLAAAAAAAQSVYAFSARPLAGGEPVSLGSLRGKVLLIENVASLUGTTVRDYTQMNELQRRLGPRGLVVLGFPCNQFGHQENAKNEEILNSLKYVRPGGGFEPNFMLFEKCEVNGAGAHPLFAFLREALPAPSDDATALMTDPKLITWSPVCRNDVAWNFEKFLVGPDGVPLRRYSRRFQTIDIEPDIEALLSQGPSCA
Outline: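 GR-coupled readout: NADPH consumption tracked by fluorescence, ex 340/em 450 nm, at t=0 and after 15 min at RT. Final mix 10 nM GPX1, 1 mM GSH, 0.5 mM CHP, 0.5 mM NADPH, 100 nM GR, 0.01% BSA, following 30 min enzyme–compound preincubation.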

[2] = target: Phospholipid hydroperoxide glutathione peroxidase GPX4 (Homo sapiens) (UniProt P36969); assay: Primary qHTS Assay for Inhibitors of Recombinant Selenoprotein Glutathione Peroxidase 4 (GPX4) (AID 1845192); further: nearly all actives have a fitted effect of over 65% in size
Phospholipid hydroperoxide glutathione peroxidase GPX4 (Homo sapiens), sequence (P36969 whole entry, looked up): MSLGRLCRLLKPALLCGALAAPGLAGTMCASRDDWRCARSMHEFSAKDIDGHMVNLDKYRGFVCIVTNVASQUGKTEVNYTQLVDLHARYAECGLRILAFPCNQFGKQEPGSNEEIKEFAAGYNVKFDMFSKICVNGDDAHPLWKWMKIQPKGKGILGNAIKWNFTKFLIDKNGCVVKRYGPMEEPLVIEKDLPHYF
Outline: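 Steps: GPX4 plus compound, 30 min RT; add GR/GSH/NADPH master mix; start with cumene hydroperoxide; read 340/450 nm fluorescence at 0 and 15 min. Finals were 200 nM GPX4, 1 mM GSH, 0.5 mM CHP, 0.5 mM NADPH, 100 nM GR.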

[3] = target: Luciferin 4-monooxygenase (Photinus pyralis) (UniProt P08659); assay: Primary firefly luciferase (FLuc) qHTS assay for identification of artifact compounds. (AID 1845220); further: nearly all actives have a fitted effect of over 60% in size
Outline: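 D-luciferin and ATP (10 uM each, final) in Tris acetate buffer pH 7.6 were incubated with compounds for 15 min at room temperature. The reaction was started with 10 nM Photinus pyralis luciferase and luminescence read after 5 min. Percent inhibition was fitted to a 4-parameter Hill equation.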

[4] = test system: Nanoluciferase (engineered Oplophorus gracilirostris luciferase); assay: Primary Nanoluciferase (NLuc) qHTS assay for identification of artifact compounds. (AID 1845222); further: series mostly up to about 54 µM
Outline: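 Diluted conditioned medium from NLuc-expressing S16 cells treated with compounds for 15 min at room temperature, then Nano-Glo substrate added; luminescence read after 5 min. Percent inhibition versus no-enzyme and DMSO controls fitted to 4-parameter Hill equation.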

Measured: Potency

C=C1C(=O)O[C@@H]2C3=C(C)CCC[C@]3(C)CC[C@@]12O
inactive: [1] | [2] | [3] | [4]

C=C1C(=O)OC2C1CCC1(C)C(O)CC=C(C)C21 (centres undefined)
inactive: [1] | [2] | [3] | [4]

CCC(C)/C=C(C)/C=C/C1=CC2=C(Cl)C(=O)C(C)(OC(C)=O)C(=O)C2(O)C(OC)O1 (centres undefined)
inactive: [1] | [2] | [3] | [4]

COC1C(OC(=O)/C=C/C=C/C=C/C=C/C(=O)O)CCC2(CO2)C1C1(C)OC1CC=C(C)C (centres undefined)
inactive: [1] | [2] | [3] | [4]

Cc1onc(-c2ccccc2)c1C(=O)N1CCN(c2ccc([N+](=O)[O-])cc2Cl)CC1
inactive: [1] | [2] | [3] | [4]

COC(=O)c1ccnc(-c2cc(C(=O)Nc3ccc(C4(N)CC4)cc3)ccn2)c1
inactive: [1] | [2] | [3] | [4]

COc1ccc([C@H](Cc2ccncc2)c2ccccc2)cc1OC1CCCC1
inactive: [1] | [2] | [3] | [4]

CC[C@H](C(=O)Nc1ccccc1N1CCCC1)c1ccccc1
inactive: [1] | [2] | [3] | [4]

CC(=O)C=C=C1C(C)(C)CC(O)CC1(C)O[C@@H]1O[C@H](CO[C@H]2OC[C@](O)(CO)[C@H]2O)[C@@H](O)[C@H](O)[C@H]1O (some centres undefined)
inactive: [1] | [2] | [3] | [4]

Cc1cc(C)c2c(c1)C(N(Cc1cc(C(F)(F)F)cc(C(F)(F)F)c1)c1nnn(C)n1)CCCN2CC1CCC(C(=O)O)CC1 (centres undefined)
inactive: [1] | [2] | [3] | [4]

CCOC(=O)c1cnn(-c2ccccc2)c1NC(=O)c1cc2nc(-c3ccco3)cc(C(F)(F)Cl)n2n1
inactive: [1] | [2] | [3] | [4]

C=C1CCC2C(C)(C(=O)O)CCCC2(C)C1CCC1=CCOC1=O (centres undefined)
inactive: [1] | [2] | [3] | [4]

C=C1/C(=C/C=C2\CCC[C@]3(C)[C@@H]([C@H](C)/C=C/[C@@H](C)C(C)C)CC[C@@H]23)C[C@@H](O)C[C@@H]1O
inactive: [1] | [2] | [3] | [4]

O=C(Nc1cccc([N+](=O)[O-])c1)c1cccc(S(=O)(=O)N2CCCCCC2)c1
inactive: [1] | [2] | [3] | [4]

CNCCC(c1cccs1)c1ccc(O)c2ccccc12 (centres undefined)
inactive: [1] | [2] | [3] | [4]

CC(C)(O)/C=C/C(=O)[C@](C)(O)[C@H]1[C@H](O)C[C@@]2(C)[C@@H]3CC=C4[C@@H](C[C@H](O[C@@H]5O[C@H](CO)[C@@H](O)[C@H](O)[C@H]5O)C(=O)C4(C)C)[C@]3(C)C(=O)C[C@]12C
inactive: [1] | [2] | [3] | [4]

CC(/C=C/C(=O)NO)=C\[C@@H](C)C(=O)c1ccc(N(C)C)cc1
inactive: [1] | [2] | [3] | [4]

C=C(C)C(=O)O[C@H]1[C@H]2C(=C)C(=O)O[C@@H]2/C=C(\CO)CC/C=C(/C=O)[C@@H]1O
inactive: [1] | [2] | [3] | [4]

CC(C)C[C@H](CO)Nc1nc(S[C@@H](C)c2ccccc2)nc2nc(N)sc12
inactive: [1] | [2] | [3] | [4]

C=C(C)C1CC(O)C(C)C12CC(O)C1(C)OC1C2O (centres undefined)
inactive: [1] | [2] | [3] | [4]

O=c1[nH]cnc2c([C@@H]3N[C@H](CO)[C@@H](O)[C@H]3O)c[nH]c12
inactive: [1] | [2] | [3] | [4]

CC1CCCC(O)CC(=O)c2c(O)cc(O)cc2CC(=O)O1 (centres undefined)
inactive: [1] | [2] | [3] | [4]

C/C1=C\CCC2=CC(OC2=O)C(C)(C)/C=C/C1=O (centres undefined)
inactive: [1] | [2] | [3] | [4]

CC1(C)CC[C@]2(C(=O)O[C@@H]3O[C@H](CO)[C@@H](O)[C@H](O)[C@H]3O)CC[C@]3(C)C(=CCC4[C@@]5(C)CC[C@H](O[C@@H]6O[C@H](C(=O)O)[C@H](O)[C@H](O)[C@H]6O)C(C)(C)C5CC[C@]43C)[C@@H]2C1 (some centres undefined)
inactive: [1] | [2] | [3] | [4]

C=C1C(=O)OC2CC(C)=C(C(C)CCCOC(C)=O)C(OC(=O)CC(C)CC)C12 (centres undefined)
inactive: [1] | [2] | [3] | [4]

C/C=C(/C)C(=O)O[C@H]1C=C(CO)C(=O)[C@H](OC(=O)/C(C)=C/CO)[C@H]1C(C)C
inactive: [1] | [2] | [3] | [4]
